# Reference: publication PMC5540273 (PLoS ONE, 2017)
# Tested on: CAMK2D
# Settings: concentration: 1 μM, replicates: in singlicate; n = 1
# 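Note: KINOMEscan kinase panel screen.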
row,Compound,%Inh [%]
1,O=C(Nc1n[nH]c2nc(-c3ccccc3)c(Br)cc12)C1CC1 [SB-708998],4
2,COC(=O)c1c(-c2ccccc2)c2cc(Br)ccc2c(=O)n1Cc1ccc(NC(=O)CCC(=O)O)cc1,3
3,COc1cc2ncn(-c3cc(OCCCc4ccccc4)c(C(N)=O)s3)c2cc1OC [GSK205189],16
4,Nc1nc(N)c2nc(-c3ccccc3)[nH]c2n1 [SKF-12778],0
5,COc1ccc(CNC(=O)NC2CCN(c3ccnc(Nc4ccc(F)cc4)n3)C2)cc1 (stereo not drawn) [GSK1379706],18
6,COc1ccc(Nc2nccc(N3CCC(NS(=O)(=O)c4ccc(NC(C)=O)cc4)C3)n2)cc1 (stereo not drawn) [GSK1379729],0
7,CCS(=O)c1ccc(-c2coc3ccc(-c4nnc(C)o4)cc23)cc1 (stereo not drawn),0
8,COc1cc2ncn(-c3cc(OCc4ccncc4)c(C(N)=O)s3)c2cc1OC [GSK336313],37
9,O=C(Nc1n[nH]c2nc(-c3ccccc3)c(Cl)cc12)C1CC1 [SB-734909],0
10,Cc1nnc(-c2ccc3ncn(-c4ccc(S(C)=O)cc4)c3c2)o1 (stereo not drawn),4
11,Nc1n[nH]c2ncc(-c3ccccc3)cc12 [SB-517081],11
12,COc1cc2ncn(-c3cc(OCc4ccc(S(C)(=O)=O)cc4)c(C(N)=O)s3)c2cc1OC [GW869979],0
13,Cc1ccc(-c2ccc3c(ccc4sc5c(c43)NC[C@@H](C)N=C5N(C)C)n2)cn1,0
14,COc1cc(Nc2nccc(N3CCC(NC(=O)C(C)c4ccc(Cl)cc4)C3)n2)cc(OC)c1OC (stereo not drawn) [GSK1379757],0
15,Cl.NS(=O)(=O)c1cccc(Nc2cc(-c3ccc(F)cc3)n[nH]2)c1 [GW824645],0
16,CCCNC(=O)Nc1ccc(Oc2ncnc3ccn(C)c23)cc1,11
17,CCC(=O)c1c(-c2ccccc2)c2cc(Cl)ccc2c(=O)n1Cc1ccc(C(=O)O)cc1,0
18,O=c1cc(N2CCOCC2)nc2n(Cc3ccc(F)c(Cl)c3)ccn12 [GSK2297099],23

row,Compound,%Inh [%]
1,CCC(=O)c1c(-c2ccccc2)c2cc(Cl)ccc2c(=O)n1Cc1cc(S(C)(=O)=O)n(CC(N)=O)n1,0
2,FC(F)(F)c1ccc(-c2ncn(CCCN3CCOCC3)c2-c2ccncc2)cc1 [SB-217780],3
3,Cc1nc(N(C)[C@H]2CN(C(=O)CC#N)CC[C@H]2C)c2cc[nH]c2n1,0
4,Nc1ncnc2c1ncn2-c1cccc2ccccc12 [SKF-97184],0
5,Cc1nnc(-c2ccc(C)c(-c3ccc(C(=O)O)cc3)c2)o1 [GW608005],0
6,COc1cccc(C2=C(Nc3cccc(C(=O)O)c3)C(=O)NC2=O)c1 [SB-390770],0
7,COc1ccc(-c2cc3c(C)nc(N)nc3n([C@H]3CC[C@H](O)CC3)c2=O)cn1,0
8,Cc1cc(Nc2nc(-c3cccc(C)n3)nc3ccccc23)ccn1 [GW872411],0
9,COc1cc2nccc(Nc3ccc(OCc4ccc(NC(C)=O)cc4)cc3)c2cc1OC.Cl [GW440135],4
10,O=C(Nc1n[nH]c2cc(-c3ccccc3F)ccc12)C1CC1 [SB-733371],0
11,CN(C)c1cc(-c2ccc3c(N)n[nH]c3c2)nc(N)n1 [GSK2219329],0
12,CCS(=O)(=O)c1ccc(OC)c(Nc2ncc(-c3ccc(F)cc3)o2)c1.Cl [GW591947],12
13,Nc1nc(-c2ccccc2F)c(-c2ccnc3ccccc23)s1 [GW560459],0
14,Cc1nn2c(=O)cc(N3CCOCC3)nc2n1Cc1cccc(Cl)c1Cl [GSK2342769],1
15,Fc1cccc(CSc2nnc(-c3ccc4c(c3)CCO4)o2)c1,0
16,Cc1cccc(-c2cc(-c3c[nH]nc3-c3ccccn3)ccn2)c1 [GW679395],5
17,COc1cc2ncn(-c3cc(OCc4ccncc4Br)c(C(N)=O)s3)c2cc1OC [GW854278],17
18,CC(C)(C)c1ccc(C(=O)Nc2cn3cc(-c4ccccc4)ccc3n2)cc1,0
